Screening results as filed in PubChem.
NS1 function inh – qHTS Assay for Inhibitors of Influenza NS1 Protein Function | AID 2326, 2010 | 270,000 tested, 0.4% active | Potency, µM (top dose mostly 46.1 µM), for the others: at the highest dose activity, positive = more growth; also: potency is read from the fitted curve at half-maximal effect; actives are rising curves; nearly all actives have a fitted effect of over 50% in size
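A cell-based growth assay was used: compounds that relieve NS1-induced slow growth of budding yeast raise OD600. Assay medium was yeast nitrogen base with ammonium sulphate and -URA supplement, pH 6.0, with 2% galactose.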
Shiga inhibitor – A qHTS for Small Molecule Inhibitors of Shiga Toxin; AID 2315, 2010; Vero cells, Shiga toxin protein synthesis inhibition reporter; 290,000 tested, 9.2% active; inhibition, % at 38.7 µM; in the data active = inhibition mostly above about 28%, no sharp cut-off; inactive = mostly below about 43%; also: 0% is about no effect
Cycloheximide cs – Cycloheximide Counterscreen for Small Molecule Inhibitors of Shiga Toxin. cell reporter, cycloheximide protein synthesis inhibition counterscreen. max response, %. 300,000 tested, 12% active. AID 2314, 2010; in the data active = max response mostly above about 13%, no sharp cut-off; inactive = mostly below about 14%; also: read at 38.3 µM for the half of the compounds with a filed dose; 0% is about no effect
SARS PLpro yeast – qHTS of Yeast-based Assay for SARS-CoV PLP. 330,000 tested, 0.19% active. Potency, µM (highest dose often 32.9 µM), for the others: at the highest dose activity, positive = growth rescue, actives largely listed as activators. S. cerevisiae expressing SARS-CoV PLpro, growth rescue; also: potency is read from the fitted curve at half-maximal effect; 0% is about no effect; nearly all actives have a fitted effect of over 55% in size
NS1 inh valid – Assay for Inhibitors of Influenza NS1 Protein Function: Hit Validation; shares compounds with NS1 function inh; influenza NS1 function cell assay, 15-point titration; activity change, negative = inhibition, % at 32.9 µM; 1,400 tested, under 10 active; AID 492980, 2010; also: 0% is about no effect
Flu PR8 replic – Assay for Inhibitors of Influenza NS1 Protein Function: Influenza virus replication assay in MDCK cells infected with virus A/PR/8/34; shares compounds with NS1 function inh; MDCK infected influenza A/PR/8/34, virus titer TCID50; active compounds read low; virus titer (log TCID50), log10 TCID50 at 5 µM; 95 tested, 30% active; AID 504647, 2011; call rule not given here
* hit, by the source's call; ? = inconclusive; nt = no result given. Hits are enriched below; roughly 12% of the tested compounds scored in any of these assays. Unless noted, calls follow the shape of the full dose curve.

SMILES	NS1 function inh	Shiga inhibitor	Cycloheximide cs	SARS PLpro yeast	NS1 inh valid	others
CCOc1ccc(CCNS(=O)(=O)c2ccc3c(c2)N(C(C)=O)CCO3)cc1OCC	-5%	-7	-8	9%	nt
NNC(=O)COc1ccc(-c2n[nH]c(C(F)(F)F)c2-c2ccc(Br)cc2)c(O)c1	11µM*	11	-3	-1%	2
CCOC(=O)N1CCN(C(=O)CN(c2ccccc2)S(C)(=O)=O)CC1	0%	10	-4	0%	nt
COc1ccc(NC(=O)C(CC(C)C)NC(=O)C2CCCCC2)c(OC)c1 (centres undefined)	nt	-8	9	1%	nt
CCC(=O)N1CCC2(CC1)Oc1ccc(Cl)cc1C(=O)C21CC(c2ccccc2)=NO1 (centres undefined)	?	-10	-5	0%	?
COc1ccc(S(=O)(=O)NCCc2ccco2)cc1OC	3.2µM*	29	8	3%	-1
O=C1ON=C(c2ccccc2)/C1=C\c1ccco1	1%	-7	-3	0%	nt
COCCNC(=O)Nc1ccc(F)cc1	6%	-5	-2	0%	nt
COc1ccc(-c2nn(C)c(=O)[nH]2)cc1	5%	-12	0	1%	nt
CCOC(=O)c1nn(-c2ccc(F)cc2)c(=O)c(C#N)c1C	6%	nt	-5	2%	nt
CSc1nc2ccccc2cc1/C=C(\C#N)c1ccccc1	2µM*	-8	-3	4%	7
CC(C)(C)C(=O)Nc1ccc(C(=O)Nc2cccc(Oc3ccc(C(=O)O)c(C(=O)O)c3)c2)cc1	11µM*	-17	-3	-3%	29
CCN(CC)S(=O)(=O)c1cc(C(=O)Nc2cc(C)on2)c(Cl)cc1Cl	9%	-13	1	1%	nt
COc1ccc(/C=N/Nc2nc(=O)[nH]nc2C)cc1[N+](=O)[O-]	-10%	6	7	-14%	nt
CCNc1nc(NCC)n2c(SCC(=O)O)nnc2n1	10µM*	-6	-3	-3%	8
Cc1ccc(-c2cc(C(=O)Nc3sc4c(c3C(=O)NCc3ccco3)CCC4)[nH]n2)c(O)c1	?	17	5	-10%	3
Cc1cccc(NC(=O)c2cc(NC(=O)c3ccco3)ccc2N2CCCCC2)c1	2%	-12	-1	-3%	nt
O=C(C[n+]1cccc(C(=O)Nc2ccccc2)c1)c1ccc([N+](=O)[O-])cc1	2.5µM*	-2	7	4%	28	Flu PR8 replic=7.7
CC(C)NC(=O)C1CCCN(S(=O)(=O)c2cccs2)C1 (centres undefined)	2.2µM*	0	-3	8%	-2
COc1ccc(Cl)cc1NC(=O)c1cnc2sccn2c1=O	-6%	25	-2	-3%	nt
CCc1ccc2oc(-c3cc(N)cc(C)c3O)nc2c1	14µM*	80*	36*	-1%	19
COc1ccc(/C=C/C(=O)c2cc3cccc(OC)c3oc2=O)cc1	26%	21	20	0%	nt
CCS(=O)(=O)Nc1cccc(C2=NN(S(=O)(=O)c3ccccc3)C(c3cccs3)C2)c1 (centres undefined)	10µM*	-9	-1	5%	17
O=C(Nc1cc(Oc2ccccc2)cc([N+](=O)[O-])c1)C12CC3CC(C1)CC(n1cnc(Cl)n1)(C3)C2	2.2µM*	16	10	0%	?
CCOC(=O)C1=C(c2ccccc2)N=c2s/c(=C\c3cc(OC)c(OC)c(OC)c3)c(=O)n2C1c1cccs1 (centres undefined)	22µM*	25	4	13%	14
SMILES	NS1 function inh	Shiga inhibitor	Cycloheximide cs	SARS PLpro yeast	NS1 inh valid	others
CCOc1ccc2ccccc2c1C1NC(=O)NC(C)=C1C(=O)OCCOC (centres undefined)	13%	20	-2	-2%	nt
O=C(CCCC(=O)N(c1ccc2c(c1)OCCO2)C(C(=O)NC1CCCCC1)c1ccc(F)cc1)Nc1ccccn1 (centres undefined)	11%	23	10	4%	nt
O=C(c1ccccc1)[C@H]1[C@H](c2ccccc2)[C@@]2(N=C(c3ccccc3)OC2=O)C2c3ccccc3C=NN21 (some centres undefined)	2.5µM*	55*	35*	2%	-17
Cc1ccc(S(=O)(=O)N2CCN(C(=O)CC(C)n3cncn3)CC2)cc1C (centres undefined)	?	-10	-4	4%	-9
O=C(/C=C/c1cccnc1)c1ccccc1O	-83%	-15	-1	-1%	nt
CCC(=O)NC[C@H](Cc1ccc(OCCc2nc(-c3ccccc3)oc2C)cc1)N/C(C)=C\C(=O)c1ccc(C(F)(F)F)cc1	nt	15	11	nt	nt
NC(=O)[C@H](Cc1cc2ccccc2s1)NC(=O)[C@@H]1CC2(CC(c3cccc(NC(=O)[C@@H]4CCC(=O)N4)c3)=NO2)CN1C(=O)/C=C/Sc1ccccc1 (some centres undefined)	18µM*	24	-2	-2%	33
Cc1ccccc1C(=O)Nc1cccc(C(=O)Nc2ccccc2C(=O)O)c1	11µM*	-3	-2	-4%	14
CCc1ccc(OCC(=O)N2CCN(c3ccccn3)CC2)c(Br)c1	-49%	1	1	-7%	nt
CCCCNC(=O)/C(C#N)=C/c1ccc(F)cc1F	nt	7	18	-7%	nt
O=C1/C(=C/c2cccnc2)Sc2ccccc21	-12%	-2	13	-13%	nt
CC(=O)Nc1ccc(C(=O)N/N=C/C2CC3C=CC2C3)cc1 (centres undefined)	nt	-2	12	3%	nt
Cc1ccc(NC(=O)CSc2nc(O)cc(=O)n2C)cc1	11µM*	16	-3	-1%	?
Cc1cccc(C(=O)NNC2=C(C(=O)C(F)(F)F)CCC2)c1O	-57%	17	15	-20%	nt
O=C(NCc1cc(C(F)(F)F)cc(C(F)(F)F)c1)C12CN(Cc3ccccc3)CC1C(c1cccc([N+](=O)[O-])c1)=NO2 (centres undefined)	22µM*	-7	11	-2%	-18	Flu PR8 replic=7.3*
COc1cccc(NC(=O)C(Sc2nnc(-c3ccncc3)n2-c2ccc(Cl)cc2)c2ccccc2)c1 (centres undefined)	14µM*	-7	-1	5%	2
COc1ccc2[nH]c(C(=O)NCc3ccccc3)c(C)c2c1	-3%	23	15	-1%	nt
COc1ccc(-c2cc(C(=O)Nc3nc4c(C)cccc4s3)c3ccccc3n2)cc1OC	11µM*	29	-2	-3%	9
O=S(=O)(Nc1ncnc2c1oc1ccccc12)c1ccc(Cl)s1	1.1µM*	-6	16*	11%	-1
Cc1cccc(NC(=O)C2CCCN(c3nc(C)cc(C)n3)C2)c1 (centres undefined)	8.9µM*	25	3	-1%	1
Cc1ccc(/C=N/NC(=O)CN(Cc2ccccc2)S(=O)(=O)c2ccc3c(c2)OCCO3)cc1	13µM*	-7	-1	-3%	2	Flu PR8 replic=8.5
Cc1ccc(NC(=O)COC(=O)C2CC2)cc1Cl	nt	nt	nt	1%	nt
CCCCN(CC)CCNC(=O)Cn1cnc2sc(C)c(S(=O)(=O)N3CCC(C)CC3)c2c1=O	15%	-8	-6	9%	nt
